Conditions in all cases: 72 h
In test [1] the test system is HCC1937. As to the kind of experiment: relative cell viability, compound alone, vs DMSO (fraction of DMSO control); higher = less growth inhibition.
In test [2] the test system is MDA-MB-231. The description is as above.
Test [3] relates to HCC1937. As to the kind of experiment: relative cell viability, compound + RSL3, vs DMSO (fraction of DMSO control); higher = less growth inhibition.
For test [4], the system named is MDA-MB-231. Described as above.

Counter-ions that a name gives are not always drawn.
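Wherever relative cell viability, compound + RSL3, vs DMSO is given: breast cancer cell viability read out with the CCK-8 kit after co-treatment of each compound with the ferroptosis inducer RSL3.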
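Wherever relative cell viability, compound alone, vs DMSO is given: viability read out with the CCK-8 kit in 96-well plates, screening a set of 303 compounds acting on lipid metabolism targets.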

In the case of `Nc1ncnc2c1ncn2[C@@H]1O[C@H](COP(=O)(O)O)[C@@H](O)[C@H]1O` [Adenosine 5'-monophosphate], the relative cell viability turned out to be 0.663 in the test with HCC1937 [1] and 0.81 in the test on MDA-MB-231 [2].

Turning to `COc1ccc(C2(CNC(=O)c3ccc(NC(=O)c4ccco4)cc3)CCOCC2)cc1`, the results for the relative cell viability in the test on HCC1937 [1] and in the test on MDA-MB-231 [2] were 0.84 and 0.873, respectively.

With `CCC(=O)O[C@]1(C(=O)CCl)[C@@H](C)C[C@H]2[C@@H]3C[C@H](F)C4=CC(=O)C=C[C@]4(C)[C@@]3(F)[C@@H](O)C[C@@]21C` [Halobetasol Propionate], the relative cell viability in the test on HCC1937 [1] was 1.12; in the test on MDA-MB-231 [2] it was 1.13.

As to `CCN(CC)c1ccc(C=NNC(=O)c2ccncc2)c(O)c1`, the relative cell viability in the test with HCC1937 [1] was 0.4; in the test with MDA-MB-231 [2] it was 0.624.

On to `O=C(CN1CCN(C(=O)c2ccco2)CC1)Nc1cc(C(F)(F)F)ccc1Cl`, for which the relative cell viability with HCC1937 [1] was 0.767; in the test on MDA-MB-231 [2] it was 0.892.

As to `CC(c1cc2ccccc2s1)N(O)C(N)=O` (centres undefined) [Zileuton], the relative cell viability was determined as 1.21 in the test on HCC1937 [1] and 0.906 in the test on MDA-MB-231 [2].

On to `CCOc1cc(CC(=O)N[C@@H](CC(C)C)c2ccccc2N2CCCCC2)ccc1C(=O)O` [Repaglinide], for which the figures for the relative cell viability in the test on HCC1937 [1] and in the test on MDA-MB-231 [2] were 1.02 and 0.938, respectively.

As for `COc1cc(F)c(C(C)C)cc1-c1ccc(C(F)(F)F)cc1CN1C(=O)O[C@H](c2cc(C(F)(F)F)cc(C(F)(F)F)c2)[C@@H]1C` [Anacetrapib], the relative cell viability in the test with HCC1937 [1] came to 0.72; with MDA-MB-231 [2], 0.877.

Take `CCC1C(O)C2C3CCC(C(C)CCO)C3(C)CCC2C2(C)CCC(O)CC12` (centres undefined): the relative cell viability was found to be 0.848 in the test on HCC1937 [1] and 0.916 with MDA-MB-231 [2].

In the case of `O=C(O)c1cccnc1Nc1cccc(C(F)(F)F)c1` [Niflumic acid], the values for the relative cell viability with HCC1937 [1] and in the test with MDA-MB-231 [2] were 1.09 and 0.89, respectively.

Regarding `Cc1ccc(CN(CC(O)COc2cccc3[nH]ccc23)C(C)(C)C)cc1` (centres undefined), the relative cell viability with HCC1937 [1] stood at 0.994; in the test with MDA-MB-231 [2], 0.988.

With `CCCc1c(OCCCOc2ccc(OCC(=O)O)cc2)ccc(C(C)=O)c1O`, the relative cell viability with HCC1937 [1] was determined as 0.943; in the test on MDA-MB-231 [2], 1.07.

For `O=C(CCCCc1ccc2c(c1)OCO2)N1CCCCC1`, the relative cell viability is 0.608 in the test on HCC1937 [1] and 0.838 in the test with MDA-MB-231 [2].

As to `Cn1nc(C(=O)N(Cc2ccccc2)Cc2ccc(C(=O)O)cc2)c2c1-c1cc(Cl)ccc1OC2` [Nidufexor], the relative cell viability amounted to 0.937 with HCC1937 [1] and 0.932 with MDA-MB-231 [2].

Regarding `COc1ccc2[nH]cc(CCNC(C)=O)c2c1` [Melatonine], the relative cell viability with HCC1937 [1] was found to be 0.76; in the test with MDA-MB-231 [2] it was 0.783.

Take `N#Cc1c(O)c2c(-c3ccc(-c4ccccc4O)cc3)csc2[nH]c1=O`: the relative cell viability in the test on HCC1937 [1] came out at 0.719; with MDA-MB-231 [2], 0.907.

For `CCC(CC)CC1(C(=O)Nc2ccccc2SC(=O)C(C)C)CCCCC1` [Dalcetrapib], the relative cell viability in the test on HCC1937 [1] was 1.35; in the test on MDA-MB-231 [2] it was 1.06.

Consider `CC1(N)CCN(c2cnc(-c3cccc(Cl)c3Cl)c(N)n2)CC1` [SHP099 hydrochloride], for which the values for the relative cell viability with HCC1937 [1] and in the test on MDA-MB-231 [2] were 0.768 and 1.02, respectively.

In the case of `Cc1nc2ccc(C(=O)N3CCC4(CC3)CC(=O)c3c(cnn3C(C)C)C4)cc2[nH]1`, the figures for the relative cell viability in the test on HCC1937 [1] and in the test on MDA-MB-231 [2] were 0.71 and 0.859, respectively.

As for `NC(=O)c1cnccn1` [Pyrazinamide], the figures for the relative cell viability in the test on HCC1937 [1] and with MDA-MB-231 [2] were 0.654 and 0.841, respectively.

On to `O=C(CCCCCCCC(=O)NCCO)NCCO` [Adelmidrol], for which the relative cell viability with HCC1937 [1] came to 1.16; in the test with MDA-MB-231 [2], 1.04.

For `CCCCCCCCCCC#CC#CCCCCCCCCC(=O)O` [10,12-Tricosadiynoic acid], the figures for the relative cell viability in the test on HCC1937 [1] and in the test on MDA-MB-231 [2] were 0.712 and 0.911, respectively.

For the compound `CCc1ccc(CCOc2ccc(CC3SC(=O)NC3=O)cc2)nc1` (centres undefined) [Pioglitazone], the relative cell viability in the test with HCC1937 [1] came out at 1.17; in the test with MDA-MB-231 [2], 0.843.

For the compound `COc1ccc2c(=O)c(-c3ccccc3)coc2c1` [7-Methoxyisoflavone], the relative cell viability in the test on HCC1937 [1] amounted to 0.594; in the test on MDA-MB-231 [2], 0.859.

As for `Cc1c(C(=O)NN2CCCCC2)nn(-c2ccc(Cl)cc2Cl)c1-c1ccc(Cl)cc1` [Rimonabant], the relative cell viability with HCC1937 [1] is 0.936; with MDA-MB-231 [2], 0.817.

For `O=C(c1c2ccccc2cc2ccccc12)N1CCC(N2CCC[C@@H](C(=O)N3CCOCC3)C2)CC1`, the relative cell viability with HCC1937 [1] worked out at 0.763; with MDA-MB-231 [2] it was 0.836.

In the case of `CC(C)C1=CC2=CC[C@@H]3[C@](C)(CCC[C@@]3(C)C(=O)O)[C@H]2CC1` [Abietic Acid], the relative cell viability in the test on HCC1937 [1] came out at 1.02; with MDA-MB-231 [2], 1.07.

For `CN1CC(O)C2=C/C(=N/NC(N)=O)C(=O)C=C21` (centres undefined) [Carbazochrome], the relative cell viability in the test on HCC1937 [1] was 0.793; in the test with MDA-MB-231 [2], 0.871.

With `O=C(O)/C=C/c1ccc(O)c(O)c1` [Caffeic Acid], the results for the relative cell viability in the test on HCC1937 [1] and in the test with MDA-MB-231 [2] were 0.72 and 0.874, respectively.

Turning to `Cc1cc(=O)oc2c(O)c(O)ccc12` [7,8-Dihydroxy-4-methylcoumarin], the relative cell viability is 0.911 in the test on HCC1937 [1] and 1.02 with MDA-MB-231 [2].

On to `O=C(O)C(=O)Nc1sc2c(c1C(=O)O)CCNC2`, for which the values for the relative cell viability with HCC1937 [1] and in the test with MDA-MB-231 [2] were 1.01 and 0.872, respectively.

On to `CC(C)(C)N1C(=O)C(Nc2ccc(N3CCCCC3)cc2)=C(c2ccccc2)S1(=O)=O`, for which the results for the relative cell viability with HCC1937 [1] and in the test on MDA-MB-231 [2] were 1.15 and 0.947, respectively.

Take `CC1=C[C@]2(O)O[C@@]3(CC2=C(C)C)[C@@H](C)CC[C@@H]13` [Curcumenol]: the relative cell viability in the test with HCC1937 [1] was determined as 0.868; in the test with MDA-MB-231 [2] it was 0.863.

Turning to `CCC(=O)O[C@]1(C(=O)SCF)[C@H](C)C[C@H]2[C@@H]3C[C@H](F)C4=CC(=O)C=C[C@]4(C)[C@@]3(F)[C@@H](O)C[C@@]21C` [Fluticasone propionate], the relative cell viability stood at 1.34 in the test with HCC1937 [1] and 0.813 with MDA-MB-231 [2].

Regarding `CC(C)[C@H]1CC[C@H](C(=O)N[C@H](Cc2ccccc2)C(=O)O)CC1` [Nateglinide], the relative cell viability turned out to be 0.682 in the test on HCC1937 [1] and 0.869 with MDA-MB-231 [2].

Turning to `COc1ccc(Nc2ccn(-c3ccccc3)n2)cc1`, the figures for the relative cell viability with HCC1937 [1] and in the test on MDA-MB-231 [2] were 0.868 and 1, respectively.

As for `CCCCCCCCCCCCCCOc1ccc(C(=O)O)o1`, the values for the relative cell viability in the test with HCC1937 [1] and in the test on MDA-MB-231 [2] were 1.07 and 1, respectively.

For `CN(C)C(=N)NC(=N)N` [Metformin hydrochloride], the relative cell viability came to 0.98 in the test with HCC1937 [1] and 0.95 with MDA-MB-231 [2].

As to `COCCNC(=O)Nc1ccc2nc(-c3cccs3)c(-c3cccs3)nc2c1` [Ac-CoA Synthase Inhibitor1], the results for the relative cell viability in the test with HCC1937 [1] and with MDA-MB-231 [2] were 0.959 and 0.91, respectively.

With `COP(=O)(OC)OC(c1ccc(Cl)cc1)P(=O)(OC)OC` (centres undefined) [Mifobate], the relative cell viability with HCC1937 [1] worked out at 1.18; in the test with MDA-MB-231 [2], 1.2.

On to `C[C@H](CCOc1cccc(CC(=O)O)c1)N(Cc1cccc(C(F)(F)F)c1Cl)CC(c1ccccc1)c1ccccc1` [RGX-104 free Acid], for which the relative cell viability amounted to 0.613 in the test with HCC1937 [1] and 0.863 in the test with MDA-MB-231 [2].

For the compound `CN(CCOc1ccc(CC2SC(=O)NC2=O)cc1)c1ccccn1` (centres undefined) [Rosiglitazone HCl], the relative cell viability with HCC1937 [1] was determined as 0.781; in the test on MDA-MB-231 [2], 0.947.

Take `C=C[C@H]1CN2CC[C@H]1C[C@@H]2[C@@H](O)c1ccnc2ccc(OC)cc12` [Quinidine sulfate]: the relative cell viability was 0.803 in the test with HCC1937 [1] and 1.02 in the test with MDA-MB-231 [2].

Take `Oc1ccc(/C=C/c2cc(O)cc(O)c2)cc1` [Resveratrol]: the relative cell viability with HCC1937 [1] was 0.67; with MDA-MB-231 [2], 0.755.

`c1cc(-c2cnn3cc(-c4ccc(OCCN5CCCCC5)cc4)cnc23)ccn1` [Dorsomorphin]: the relative cell viability turned out to be 0.216 with HCC1937 [1] and 0.383 in the test on MDA-MB-231 [2].

With `CC(C)OC(=O)CCC/C=C\C[C@@H]1[C@@H](CC[C@@H](O)CCc2ccccc2)[C@H](O)C[C@@H]1O` [Latanoprost] + COC(=O)c1ccc([C@H]2c3[nH]c4ccccc4c3C[C@H](C(=O)OC)N2C(=O)CCl)cc1 [RSL3], the relative cell viability is 1.03 with HCC1937 [3] and 0.597 in the test on MDA-MB-231 [4].

`C[C@H]1N=C(N(C)C)N=C(N)N1` [Imeglimin hydrochloride] + COC(=O)c1ccc([C@H]2c3[nH]c4ccccc4c3C[C@H](C(=O)OC)N2C(=O)CCl)cc1 [RSL3]: the relative cell viability with HCC1937 [3] worked out at 0.504; in the test with MDA-MB-231 [4] it was 0.647.

(Values after the supplement of paper PMC9492666.)
